# Experimental data from the OligoGym collection.
# How the values were obtained:
# Test in all cases: pooled miR-30 sensor sort-seq; sequence = guide strand
# Conditions in all cases: shRNA
# COL4A3BP = biological target: COL4A3BP
# COMMD10 = biological target: COMMD10
# COMMD1 = biological target: COMMD1
# COMMD8 = biological target: COMMD8
# Further: reference of the scale not given here.
sequence,measurement,setting,value
TACTTCTCTTCTGTATACCTTC,sensor-assay potency score (higher = more potent),COL4A3BP,-0.012
TTGAGCAGAGTGAGCCATCTGA,sensor-assay potency score (higher = more potent),COMMD10,-0.146
TAACTTTTCTTTATTGCCGTTG,sensor-assay potency score (higher = more potent),COL4A3BP,-0.347
TTTTGTCTTGTGGCTCTTCCAG,sensor-assay potency score (higher = more potent),COMMD1,-0.915
TTGCATTTATCAGTGACACTGC,sensor-assay potency score (higher = more potent),COMMD10,0.191
AATTATTTTGTGAAGAAGCTGC,sensor-assay potency score (higher = more potent),COMMD8,0.272
TTTACATCTAGATGCAGGCTTA,sensor-assay potency score (higher = more potent),COMMD8,-0.242
TGCTTGTATAGTCTCTAGCTTG,sensor-assay potency score (higher = more potent),COMMD10,-1.08
TTTGGAAATGACAGCAGCTTGG,sensor-assay potency score (higher = more potent),COMMD1,-0.686
TTTTTGAAGAATCCGAGTGAGC,sensor-assay potency score (higher = more potent),COMMD10,-1.13
TTGACTGAGACTTGCCATCAAC,sensor-assay potency score (higher = more potent),COMMD1,-1.5
TTCTACCTCTGACAGCGTCTTC,sensor-assay potency score (higher = more potent),COMMD1,-0.88
TATCTTGTCTGTCAAGAGCAGC,sensor-assay potency score (higher = more potent),COL4A3BP,-1.23
TTCTTCTACAACCAACTGCCAA,sensor-assay potency score (higher = more potent),COL4A3BP,-0.938
TTTTACATCTAGATGCAGGCTT,sensor-assay potency score (higher = more potent),COMMD8,0.949
TTCTTCTACCTCTGACAGCGTC,sensor-assay potency score (higher = more potent),COMMD1,-0.845
TTGCCATCAACTCTCCAGCTCA,sensor-assay potency score (higher = more potent),COMMD1,-1.2
TTGTAGGAAAGTCATCTTCATC,sensor-assay potency score (higher = more potent),COL4A3BP,-1.71
TTCTCTTCTGTATACCTTCATT,sensor-assay potency score (higher = more potent),COL4A3BP,-1.23
TTCTCCTTCTTCTACAACCAAC,sensor-assay potency score (higher = more potent),COL4A3BP,-1.55
TCAACTGCTGAAATATCTCTTC,sensor-assay potency score (higher = more potent),COMMD8,-0.0513
TATTTCTCTTGACAGAGCCTGT,sensor-assay potency score (higher = more potent),COMMD8,-1.04
TTGTATAGTCTCTAGCTTGTTA,sensor-assay potency score (higher = more potent),COMMD10,0.109
TTTGACCTCATCAAATTCCAAA,sensor-assay potency score (higher = more potent),COMMD1,-0.935
TTTGTCTTGTGGCTCTTCCAGA,sensor-assay potency score (higher = more potent),COMMD1,-0.37
TCGACATTCATCAAAATCGTGA,sensor-assay potency score (higher = more potent),COL4A3BP,-0.678
TAGAAATCAAACAACTCCTTGT,sensor-assay potency score (higher = more potent),COMMD10,0.836
TATTGTTTCAAGAACTAGGTGA,sensor-assay potency score (higher = more potent),COMMD10,0.412
TTTCAACAACTCCAACTCCTTC,sensor-assay potency score (higher = more potent),COMMD1,-0.622
TTCTACTAAGGTACACATCTTA,sensor-assay potency score (higher = more potent),COMMD10,0.49
